# Measurements published in PubChem BioAssay (NCI).
# This is part of a sample that, as a whole, favours compounds with a hit. Of some 79,000 tested, about 15% had one in any assay. Unmarked numbers belong to inactive results. Active and inactive are the calls of the source. No stated cut-off is given here; in the data, active means growth inhibition above about 70%; inactive means the rest.
# How the values were obtained:
# [1] = NCI Yeast Anticancer Drug Screen. Data for the rad50 strain (AID 155);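 further: 0% = growth of vehicle-only cultures of the same strain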; conditions: S. cerevisiae rad50 strain growth inhibition, active compounds read high
# Procedure, shortened: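 Relative growth inhibition (compound vs vehicle) was measured in yeast with a defined repair-gene alteration.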
# [2] = NCI Yeast Anticancer Drug Screen. Data for the mec2-1 strain (AID 157); conditions: S. cerevisiae mec2-1 strain, active compounds read high
# Procedure, shortened: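 mec2-1 yeast strain, carrying an alteration in DNA damage repair or cell cycle control, was exposed to compounds; growth inhibition was measured relative to vehicle-treated controls.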
# [3] = NCI Yeast Anticancer Drug Screen. Data for the sgs1 mgt1 strain (AID 161);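 further: 0% = growth of cultures given vehicle only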; conditions: S. cerevisiae sgs1 mgt1 strain, active compounds read high
# Procedure, shortened: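 Percent growth inhibition was derived by comparing compound-exposed mutant yeast with vehicle-exposed cultures. The strain carries alterations in DNA damage repair.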
# [4] = NCI Yeast Anticancer Drug Screen. Data for the cln2 rad14 strain (AID 165);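 further: 0% = growth equal to vehicle treated cultures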; conditions: S. cerevisiae cln2 rad14 strain, active compounds read high
# Procedure, shortened: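 Yeast carrying cln2 and rad14 alterations (cell cycle control and DNA damage repair) were exposed to compounds. Growth inhibition was measured against vehicle-treated controls.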
# [5] = NCI Yeast Anticancer Drug Screen. Data for the bub3 strain (AID 167); conditions: S. cerevisiae bub3 mutant strain, active compounds read high
# Procedure, shortened: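 Screening used yeast with an engineered genetic alteration affecting cell cycle control. Compound-exposed cultures were compared with vehicle cultures, and reduced growth was taken as inhibition.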
# [6] = NCI Yeast Anticancer Drug Screen. Data for the mlh1 rad18 strain (AID 175); conditions: S. cerevisiae mlh1 rad18 strain growth inhibition, active compounds read high
# Procedure, shortened: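 Growth inhibition of the yeast strain was measured after compound exposure and expressed relative to vehicle-treated controls. The strain carries defined defects in DNA damage repair.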
# [7] = at 5.0 µM (retest, dose inferred, filed as 0.5)
# [8] = at 50.0 µM (retest, dose inferred, filed as 5.0)
Structure (SMILES),"growth inhibition [1, 7]","growth inhibition [1, 8]",growth inhibition ([1]; at 50.0 µM),"growth inhibition [2, 7]","growth inhibition [2, 8]",growth inhibition ([2]; at 50.0 µM),"growth inhibition [3, 7]","growth inhibition [3, 8]",growth inhibition ([3]; at 50.0 µM),"growth inhibition [4, 7]","growth inhibition [4, 8]",growth inhibition ([4]; at 50.0 µM),"growth inhibition [5, 7]","growth inhibition [5, 8]",growth inhibition ([5]; at 50.0 µM),"growth inhibition [6, 7]","growth inhibition [6, 8]",growth inhibition ([6]; at 50.0 µM)
C/C(=N\NC(=O)C[n+]1ccccc1)c1sc(-c2nc(C)c(/C(C)=N/NC(=O)C[n+]3ccccc3)s2)nc1C,95% (active),97% (active),97.2% (active),97% (active),99% (active),96.8% (active),98% (active),97% (active),96.9% (active),92% (active),97% (active),93% (active),95% (active),97% (active),96.8% (active),93% (active),98% (active),96.4% (active)
CCOC(=O)c1cc(C)ccc1-c1ccc(C)cc1C(=O)OCC,1%,29%,57.6%,-10%,8%,67.8%,1%,68%,77% (active),-1%,17%,3.55%,6%,46%,86.8% (active),2%,28%,75.5% (active)
COC1/C=C\OC2(C)Oc3c(C)c(O)c4c(c3C2=O)C2=NC(C)(C)N(c3ccccc3)C2=C(NC(=O)/C(C)=C\C=C\C(C)C(O)C(C)C(O)C(C)C(OC(C)=O)C1C)C4=O (configuration not stated),-2%,78% (active),24.9%,-2%,95% (active),53.5%,-2%,85% (active),72.8% (active),2%,91% (active),39.9%,-7%,69%,27.9%,-2%,86% (active),51.9%
OC12C3C4CC5C(C4[C@@H]1Br)C2[C@@](O)(c1c(F)c(F)c(F)c(F)c1F)C53 (some centres not stated),8%,21%,27.2%,3%,8%,11.6%,3%,3%,27.6%,3%,12%,22.2%,8%,54%,79.3% (active),8%,35%,73.7% (active)
Cc1c(F)c(C)c(C(=O)O)c(C)c1F,26%,99% (active),99.4% (active),27%,98% (active),99.5% (active),20%,99% (active),99.5% (active),8%,99% (active),99.2% (active),11%,99% (active),99.2% (active),27%,100% (active),99.6% (active)
CCCc1cc2c(cc1CS(=O)(=O)CC)OCO2,-4%,9%,-9.1%,-4%,-2%,2.3%,-7%,-5%,1.1%,-7%,0%,23.3%,23%,17%,16.7%,-4%,-6%,3.75%
C1=C(c2ccccc2)[P+](c2ccccc2)(c2ccccc2)C=C(c2ccccc2)[P+]1(c1ccccc1)c1ccccc1,87% (active),98% (active),99.3% (active),89% (active),99% (active),99.7% (active),89% (active),99% (active),99.2% (active),44%,98% (active),98.2% (active),83% (active),99% (active),99.2% (active),83% (active),99% (active),99.2% (active)
COC(=O)C(=O)C(=O)C1CCCC(c2ccccc2)C1=O (configuration not stated),1%,96% (active),96.3% (active),0%,97% (active),98% (active),1%,53%,71.6% (active),2%,98% (active),94.8% (active),-11%,98% (active),97.8% (active),-10%,97% (active),96.4% (active)
COC(=O)C1CCC(=O)N1C(c1ccc(OC)cc1)c1cc(OC)c(OC)c(OC)c1 (configuration not stated),27%,45%,-33.5%,21%,15%,8.55%,32%,42%,1.95%,46%,40%,-7.4%,43%,41%,-8.55%,17%,20%,-10.2%
Cc1ccc(C2SCC(=O)N2c2ccc(-n3c(-c4ccccc4)nc4ccccc4c3=O)cc2)cc1 (configuration not stated),-16%,90% (active),75.3% (active),-8%,55%,67.5%,-10%,81% (active),77.2% (active),-16%,87% (active),83.2% (active),-24%,74% (active),72.7% (active),-8%,88% (active),79.8% (active)
COc1cccc2c1C(=O)c1c(O)c3c(c(O)c1C2=O)C[C@@](O)(C(C)=O)C[C@@H]3OC1CC(N(CCO)Cc2ccccc2)C(O)C(C)O1 (some centres not stated),97% (active),99% (active),91.2% (active),99% (active),100% (active),91.3% (active),95% (active),99% (active),91.5% (active),90% (active),97% (active),90.8% (active),98% (active),99% (active),89.4% (active),95% (active),99% (active),90.8% (active)
CCCCCOCC(=O)OC,-1%,13%,-1.9%,0%,5%,-11.6%,-1%,5%,-16.2%,2%,0%,44.2%,0%,7%,-1.3%,2%,7%,-15.1%
CC1=C(C)CC(C#N)(C#N)C(C#N)(C#N)C1,-12%,80% (active),83.9% (active),10%,92% (active),79.6% (active),-13%,80% (active),82.2% (active),-18%,86% (active),38.1%,30%,97% (active),58.7%,6%,97% (active),75.3% (active)
CCCCCCCCC[n+]1cccc(C(=O)c2ccccc2)c1,-1%,53%,51.6%,4%,56%,24.8%,-165%,77% (active),72.7% (active),-4%,42%,3.95%,0%,70% (active),82.5% (active),36%,78% (active),72.7% (active)
COc1ccc2c(c1)OC(OC)(c1ccccc1)C(O)(OC)C2=O (configuration not stated),1%,21%,40.7%,-7%,22%,31.8%,3%,35%,59%,-9%,15%,7.25%,-1%,17%,20.4%,-4%,33%,44.4%
COc1cc(/C=C/C2=C(C)C(=O)CC(c3cc(OC)c(OC)c(OC)c3)C2C)cc(OC)c1OC (configuration not stated),2%,-1%,-6.25%,-5%,22%,-1.7%,0%,25%,15.4%,-8%,-27%,75.8% (active),-2%,7%,2.1%,0%,-102%,42.6%
C[C@]12CC[C@@H]3c4cc(OCC(F)(F)F)c(O)cc4CC[C@H]3[C@@H]1CC[C@@H]2O,-3%,97% (active),98.6% (active),-5%,99% (active),98.5% (active),10%,99% (active),98.8% (active),-13%,97% (active),98.2% (active),5%,99% (active),98.8% (active),-6%,98% (active),98.6% (active)
O=c1[nH]c2cc(Cl)ccc2nc1/C=C(\O)c1ccc(N2CCN(c3ccc(/C(O)=C/c4nc5ccc(Cl)cc5[nH]c4=O)cc3)CC2)cc1,10%,12%,95.8% (active),0%,19%,96.3% (active),-3%,-12%,94.2% (active),17%,-10%,90.8% (active),19%,-15%,94.5% (active),-25%,-7%,94.2% (active)
Cc1cc(SCc2ccccc2)cc(C)[o+]1,-1%,92% (active),17.4%,18%,99% (active),44.4%,-20%,88% (active),60.1%,-1%,93% (active),55.8%,-2%,96% (active),61.5%,-6%,96% (active),63.7%
